From PubChem BioAssay
An excerpt weighted towards active compounds, which were near 10% of everything screened.
GPT2 inhibitor = blocks human glutamate pyruvate transaminase 2 | Q8TD30 | Potency, µM (highest dose often 57.7 µM), most hits filed as inhibitors | 0.25% of 100,000 active | Recombinant GPT2, coupled pyruvate oxidase/HRP Amplex Red fluorescence; further: nearly all actives have a fitted effect of over 60% in size
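Fluorescence of coupled pyruvate oxidase/HRP/Amplex Red system (50uM Amplex, 30 min, dark) reports pyruvate formed by GPT2. Enzyme reaction: 10ng/uL GPT2, 2mM L-alanine, 250uM a-KG, 30 min room temperature, pH 7.5; 50uM AOA control.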
hNpr1 antagonist = human Npr1 receptor antagonism. P16066. HEK293 hNpr1 GloSensor cGMP, ANP-stimulated luminescence. Potency, µM (top dose mostly 46.3 µM), actives largely listed as inhibitors. 1.6% of 76,000 active. AID 1347048; calls by dose curve; further: nearly all actives have a fitted effect of over 60% in size
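Compound pre-incubated 30 min at room temperature on GloSensor-loaded HEK293 cells stably carrying hNpr1 and the pGS-40F cGMP biosensor. Stimulation uses hNppA at 0.1 nM final; luminescence is taken at baseline and 20 min post-agonist.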
Luciferase inh = Photinus pyralis luciferase inhibition. P08659. purified P. pyralis luciferase, luminescence, biochemical. Potency, µM (doses to about 115 µM), hits mostly inhibitors. 2.5% of 76,000 active; further: nearly all actives have a fitted effect of over 65% in size
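Inhibitors were tested against purified firefly luciferase in a biochemical, low-substrate format (both substrates at 10uM) and luminescence measured with a CCD imager.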
3T3 cytotox = kills NIH 3T3 cells; Potency, µM (titrated, usually from 96.7 µM), usual class: inhibitors; 4.3% of 94,000 active; NIH 3T3 viability, CellTiter-Glo ATP luminescence, 48-72 h; AID 1345082; further: nearly all actives have a fitted effect of over 55% in size
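Cells were seeded at 400 per well, treated with pin-transferred compound, and kept 48 or 72 hr at 37 °C before CellTiter-Glo addition and luminescence imaging of cellular ATP.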
HEK293 tox = cytotoxic compounds in HEK 293 cells; HEK 293 viability, ATP luminescence (CellTiter-Glo), 48-72 h; Potency, µM (top dose mostly 115 µM), most hits filed as inhibitors; 6.6% of 94,000 active; AID 1345083; further: nearly all actives have a fitted effect of over 60% in size
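Viability of HEK 293 cells, plated at 250 cells/well, was judged by cellular ATP after compound treatment for 48 or 72 hr. Luminescence was imaged 10 min after CellTiter-Glo addition at room temperature.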
Npr1 antag conf = hNpr1 antagonism, confirmation assay; 76% of 1,400 active; HEK293 hNpr1 cGMP GloSensor luminescence, ANP-stimulated; AID 1347044; Potency, µM (titrated, usually from 57.6 µM), most hits filed as inhibitors; shares compounds with hNpr1 antagonist; calls by dose curve; further: nearly all actives have a fitted effect of over 70% in size
Npr2 selectivity = selectivity test of Npr1 antagonists against human Npr2. 67% of 1,400 active. Potency, µM (doses to about 57.6 µM), actives largely listed as inhibitors. HEK293 hNpr2 GloSensor cGMP luminescence, CNP-stimulated. shares compounds with hNpr1 antagonist; calls by dose curve; further: nearly all actives have a fitted effect of over 70% in size
Target sequence (P20594 whole entry, looked up): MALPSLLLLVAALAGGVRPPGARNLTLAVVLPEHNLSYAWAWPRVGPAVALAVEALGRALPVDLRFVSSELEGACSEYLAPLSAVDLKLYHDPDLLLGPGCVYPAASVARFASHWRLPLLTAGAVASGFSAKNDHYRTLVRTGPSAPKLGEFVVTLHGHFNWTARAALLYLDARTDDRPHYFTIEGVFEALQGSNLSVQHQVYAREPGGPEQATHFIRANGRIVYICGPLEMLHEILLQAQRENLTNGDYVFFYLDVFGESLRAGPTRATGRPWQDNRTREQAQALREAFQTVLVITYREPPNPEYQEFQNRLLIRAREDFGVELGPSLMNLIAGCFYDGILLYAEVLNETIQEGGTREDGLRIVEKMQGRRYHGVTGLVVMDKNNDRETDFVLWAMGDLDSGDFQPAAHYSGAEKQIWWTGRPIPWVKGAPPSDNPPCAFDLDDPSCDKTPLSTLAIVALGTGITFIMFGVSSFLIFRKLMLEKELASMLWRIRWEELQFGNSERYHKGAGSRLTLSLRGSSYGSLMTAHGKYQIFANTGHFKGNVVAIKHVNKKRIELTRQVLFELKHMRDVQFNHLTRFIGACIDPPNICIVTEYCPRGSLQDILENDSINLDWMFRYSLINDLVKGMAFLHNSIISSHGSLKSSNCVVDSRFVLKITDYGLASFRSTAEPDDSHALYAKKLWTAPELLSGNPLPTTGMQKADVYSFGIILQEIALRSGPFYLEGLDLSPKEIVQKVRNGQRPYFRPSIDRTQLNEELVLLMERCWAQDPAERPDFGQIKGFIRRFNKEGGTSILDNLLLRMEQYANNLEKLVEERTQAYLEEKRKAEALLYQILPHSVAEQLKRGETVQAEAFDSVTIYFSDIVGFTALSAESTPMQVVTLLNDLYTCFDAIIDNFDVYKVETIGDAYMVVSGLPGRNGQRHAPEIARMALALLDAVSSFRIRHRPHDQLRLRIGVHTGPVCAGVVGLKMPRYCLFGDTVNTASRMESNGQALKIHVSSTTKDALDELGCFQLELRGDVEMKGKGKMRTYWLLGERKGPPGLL
FLuc inh counter = counter-screen for Npr1 antagonists: firefly luciferase inhibitors. AID 1347047. Potency, µM (titrated, usually from 57.6 µM), actives largely listed as inhibitors. purified FLuc enzyme, luminescence, Km substrate. shares compounds with hNpr1 antagonist. 0.7% of 1,400 active; further: series mostly up to about 58 µM
GloSensor ctrl = counter-screen for Npr1 antagonists: GloSensor control cell line | Potency, µM (series often up to 57.6 µM), usual class: inhibitors | AID 1347051 | HEK293 GloSensor cGMP, SNP-stimulated, luminescence | shares compounds with hNpr1 antagonist | 69% of 1,400 active; calls by dose curve; further: nearly all actives have a fitted effect of over 70% in size
Hits are given with their value. Unless noted, the call rests on the fitted dose curve; in most records, active means well fitted curve in the direction sought with a large enough effect; inconclusive means small, poorly fitted or top-dose-only effect, or another doubt; inactive means no such curve, though single readings can be large; an effect the other way counts as inactive or inconclusive.

COc1ccc(NC(=O)c2cc3n(n2)CC(c2ccc(Br)cc2)OC3)cc1OC (stereo not given) was read as GPT2 inhibitor inactive, hNpr1 antagonist inconclusive, Luciferase inh inactive, 3T3 cytotox inconclusive, HEK293 tox 45µM, Npr1 antag conf inconclusive, Npr2 selectivity inactive, FLuc inh counter inactive and GloSensor ctrl inconclusive.
Screening COc1ccc(C(=O)N2CCC(Cc3nc(-c4ccccc4)no3)CC2)cc1F returned GPT2 inhibitor inactive, hNpr1 antagonist 3.16µM, Luciferase inh inactive, 3T3 cytotox inconclusive, HEK293 tox inconclusive, Npr1 antag conf 3.06µM, Npr2 selectivity 3.06µM, FLuc inh counter inactive and GloSensor ctrl 3.06µM.
For Cc1ccc(C(=O)N2CCC3(CC2)CCN(Cc2cccs2)c2ccccc2O3)cc1 the results were GPT2 inhibitor inactive, hNpr1 antagonist inactive, Luciferase inh inactive, 3T3 cytotox inconclusive and HEK293 tox inconclusive.
For COc1cccc(CC(=O)N2[C@@H]3CC[C@H]2CC(NC(=O)c2ccc(F)cc2)C3)c1 (stereo not given in full) the results were GPT2 inhibitor inactive, hNpr1 antagonist inactive, Luciferase inh inactive, 3T3 cytotox inactive and HEK293 tox inactive.
`COc1ccccc1C(=O)N1CCC(Cc2nc(-c3ccc(F)cc3)no2)CC1` gave GPT2 inhibitor inactive, hNpr1 antagonist 6.3µM, Luciferase inh inactive, 3T3 cytotox inconclusive, HEK293 tox inconclusive, Npr1 antag conf 9.7µM, Npr2 selectivity 12µM, FLuc inh counter inactive and GloSensor ctrl 11µM.
`COCCNC(=O)[C@@H]1C[C@H](Oc2ccccc2)CN1C(=O)CC(C)C` gave GPT2 inhibitor inactive, hNpr1 antagonist inactive, Luciferase inh inactive, 3T3 cytotox inactive and HEK293 tox inactive.
CCc1ccc(C(=O)N2CCC(Cc3nc(-c4ccc(OC)cc4)no3)CC2)cc1 was read as GPT2 inhibitor inactive, hNpr1 antagonist 3.55µM, Luciferase inh inactive, 3T3 cytotox inconclusive, HEK293 tox inconclusive, Npr1 antag conf 6.11µM, Npr2 selectivity 9.68µM, FLuc inh counter inactive and GloSensor ctrl 6.85µM.
For COc1ccc(CC2(CO)CCN(c3nccc(N)n3)CC2)cc1 the results were GPT2 inhibitor inactive, hNpr1 antagonist inactive, Luciferase inh inactive, 3T3 cytotox inactive and HEK293 tox inconclusive.
Screening COc1ccc(-n2cc(-c3ccnc(N(C)Cc4cnccn4)n3)cn2)cc1 returned GPT2 inhibitor inactive, hNpr1 antagonist inactive, Luciferase inh inconclusive, 3T3 cytotox inconclusive and HEK293 tox inconclusive.
Screening O=C(C1CCCC1)N1CCC(C(=O)N2CCCC2c2ccccn2)CC1 (stereo not given) returned GPT2 inhibitor inactive, hNpr1 antagonist inactive, Luciferase inh inactive, 3T3 cytotox inactive and HEK293 tox inactive.
`CCC(=O)N1CCc2c(C(=O)NCc3cc(C)ccc3C)cccc21` gave GPT2 inhibitor inactive, hNpr1 antagonist inactive, Luciferase inh inactive, 3T3 cytotox inactive and HEK293 tox inactive.
Cc1cnc(C(=O)N2CCCC2c2nc(CCOCC3CCCC3)no2)cn1 (stereo not given) was read as GPT2 inhibitor inactive, hNpr1 antagonist inconclusive, Luciferase inh inactive, 3T3 cytotox inactive, HEK293 tox inactive, Npr1 antag conf inactive, Npr2 selectivity inactive, FLuc inh counter inactive and GloSensor ctrl inactive.
Screening O=C(CN1C(=O)NC2(CCS(=O)(=O)CC2)C1=O)Nc1ccc(F)c(Cl)c1 returned GPT2 inhibitor inactive, hNpr1 antagonist inactive, Luciferase inh inactive, 3T3 cytotox inactive and HEK293 tox inactive.
CNC(=O)[C@@H]1C[C@H](Oc2cccnc2)CN1C(=O)c1cn[nH]c1-c1ccc(OC)cc1 was read as GPT2 inhibitor inactive, hNpr1 antagonist inactive, Luciferase inh inactive, 3T3 cytotox inactive and HEK293 tox inactive.
COc1cccc(CCC(=O)N2CCC(Cc3nc(-c4cccc(OC)c4)no3)CC2)c1 was read as GPT2 inhibitor inactive, hNpr1 antagonist 16µM, Luciferase inh inactive, 3T3 cytotox inconclusive, HEK293 tox inconclusive, Npr1 antag conf 22µM, Npr2 selectivity 22µM, FLuc inh counter inactive and GloSensor ctrl 17µM.
COc1ccc(C(=O)N2CCCN(c3cc(-c4ccc(F)cc4)[nH]n3)CC2)c(C)c1 was read as GPT2 inhibitor inconclusive, hNpr1 antagonist 5.62µM, Luciferase inh inactive, 3T3 cytotox inconclusive, HEK293 tox inconclusive, Npr1 antag conf 10.9µM, Npr2 selectivity 12.2µM, FLuc inh counter inactive and GloSensor ctrl 6.85µM.
O=C(Nc1ccccc1)c1cc2n(n1)CC(c1ccc(Br)cc1)OC2 (stereo not given) was read as GPT2 inhibitor inactive, hNpr1 antagonist 17.8µM, Luciferase inh inactive, 3T3 cytotox inconclusive, HEK293 tox inconclusive, Npr1 antag conf 27.3µM, Npr2 selectivity inconclusive, FLuc inh counter inactive and GloSensor ctrl inconclusive.
For COc1ccccc1CC(=O)N1CCCc2ncc(C(=O)Nc3cccc(F)c3)cc21 the results were GPT2 inhibitor inactive, hNpr1 antagonist 31.6µM, Luciferase inh inactive, 3T3 cytotox 89.1µM, HEK293 tox 63.1µM, Npr1 antag conf 35.3µM, Npr2 selectivity 35.3µM, FLuc inh counter inactive and GloSensor ctrl 35.3µM.
Screening CCOc1ccc(C(=O)N2CCC(Cc3nc(-c4cnccn4)no3)CC2)cc1 returned GPT2 inhibitor inactive, hNpr1 antagonist inactive, Luciferase inh inactive, 3T3 cytotox inconclusive and HEK293 tox inactive.
`O=C(c1[nH]nc2c1CCc1ccccc1-2)N1CCC(c2noc(-c3cccnc3)n2)C1` (stereo not given) gave GPT2 inhibitor inactive, hNpr1 antagonist 13µM, Luciferase inh inactive, 3T3 cytotox inconclusive, HEK293 tox 35µM, Npr1 antag conf 22µM, Npr2 selectivity 24µM, FLuc inh counter inactive and GloSensor ctrl 22µM.
CCOc1cc2c(cn1)NCCN(Cc1ccncc1Cl)C2 was read as GPT2 inhibitor inactive, hNpr1 antagonist 35.5µM, Luciferase inh inactive, 3T3 cytotox inconclusive, HEK293 tox inconclusive, Npr1 antag conf 31.4µM, Npr2 selectivity inconclusive, FLuc inh counter inactive and GloSensor ctrl 39.6µM.
For O=C(NCC1CCCCC1)c1noc(-c2ccc[nH]c2=O)n1 the results were GPT2 inhibitor inconclusive, hNpr1 antagonist inactive, Luciferase inh inactive, 3T3 cytotox inactive and HEK293 tox inactive.
